Source: PubChem BioAssay (EPA / NIEHS)
Calls of active or inactive are those of the source. The calls were made as follows: active = hit-call score of the fitted dose curve at least 0.9, where 1 is the maximum; inactive = score below 0.9.

Assay: APR_HepG2_p53Act_1hr: Apredica 1-hour HepG2 Assay for p53 Activation (AID 2282671)
Details: high-content imaging, actives raise or lower the signal
Procedure: APR_HepG2_1hr is a cell-based, multiplexed-readout assay that uses HepG2, a human liver cell line, with measurements taken at 1 hour after chemical dosing in a 384-well plate.APR_HepG2_p53Act_1hr is one of 10 assay component(s) measured or calculated from the APR_HepG2_1hr assay. It is designed to make measurements of dna content, a form of viability reporter, as detected with fluorescence intensity signals by HCS Fluorescent Imaging technology.Data from the assay component APR_HepG2_p53Act_1hr was analyzed into 1 assay endpoint. This assay endpoint, APR_HepG2_p53Act_1hr, was analyzed with bidirectional fitting relative to DMSO as the negative control and baseline of activity. Using a type of viability reporter, measures of protein for gain or loss-of-signal activity can be used to understand the signaling at the pathway-level as they relate to the gene TP53. Furthermore, this assay endpoint can be referred to as a primary readout, because this assay has produced multiple assay endpoints where this one serves a signaling function. To generalize the intended target to other relatable targets, this assay endpoint is annotated to the dna binding intended target family, where the subfamily is tumor suppressor.
Cells were treated with dimethyl sulfoxide (DMSO) as a solvent control at a final concentration of 0.5% v/v or with compounds in DMSO with a resulting final DMSO concentration of 0.5% v/v. Compound treatment was done at concentrations of 0.39, 0.78, 1.56, 3.12, 6.24, 12.5, 25, 50, 100, and 200 uM in duplicate on each plate. Cells were treated with compounds for 1, 24, or 72 hr. Carbonyl […] m-chloro-phenylhydrazone (CCCP) and taxol were used as positive controls for mitochondrial function and cytoskeletal stability, respectively; DMSO served as the negative control for this experiment. Cells were fixed by the direct addition of 50 uL formaldehyde in Hank's Balanced Salt Solution (HBSS) to a final concentration of 3.7%. After incubation in the fixation medium for 30 min at room temperature (293-298 K), cells were rinsed twice with HBSS and treated with cell permeabilization buffer (16 uL of 0.5% Triton X-100) for 10 min at room temperature (293-298 K) before labeling. For mitochondrial membrane potential and mitochondrial measurements, pre-fixed cells were incubated with 50 uL of MitoTracker Red CMXRos (Invitrogen) at a concentration of 250 nM for 30 min before fixation. In the remaining cases, post-fixed cells were labeled by incubation with a multiplexed mixture of primary antibodies in HBSS for 60 min at room temperature (293-298 K) to detect immunoreactivity of c-Jun (1:500), phospho-histone H3 (1:100), phospho-histone H2A.x (1:200), p53 (1:400), alpha-tubulin (1:200) and Hoechst 33342 (2 ug/mL). Cells were labeled for multiplexed imaging on two separate plates: a) Hoechst 33342, MitoTracker Red, phospho-histone H3, and alpha-tubulin, and b) Hoechst 33342, phospho-histone H2A.x, and c-Jun. A final rinse with HBSS (50 uL) was performed before analysis. The primary and secondary antibodies for the proteins were phospho-histone H3 (rabbit anti-phospho-histone H3 and FITC-donkey anti-rabbit IgG), phospho-histone H2A.x (mouse anti-phospho-histone H2A.x and FITC-donkey anti-mouse IgG), c-Jun (rabbit anti-phospho-c-Jun and Cy3-donkey anti-rabbit IgG), p53 (sheep anti-p53 and Cy5-donkey anti-sheep IgG), alpha-tubulin (mouse anti-alpha-tubulin and Cy5-donkey anti-mouse IgG). These antibodies are available as the CellCiphr HepG2 assay kit (Millipore).Digital images of each well were captured using a Cellomics ArrayScan VTI (Thermo Scientific Cellomics) (0.8 NA objective, 0.63x optical coupler, and XF-93 filter set) at 20x magnification. The images were acquired using the autofocus feature of the ArrayScan instrument, which entails the following steps. First, the camera focuses on channel 1 (Hoechst 33342), where nuclei are identified. Second, a Z offset of 1 um is used for capturing mitochondria (MitoTracker Red). […]

Compound	outcome	AC50
CCOC(=O)CC(SP(=O)(OC)OC)C(=O)OCC (stereo not given)	inactive	–
S=C1NCCN1	inactive	–
N#CSCSC#N	inactive	–
CC[C@H](C)[C@H]1O[C@]2(C=C[C@@H]1C)C[C@@H]1C[C@@H](C/C=C(\C)[C@@H](O[C@H]3C[C@H](OC)[C@@H](O[C@H]4C[C@H](OC)[C@@H](NC)[C@H](C)O4)[C@H](C)O3)[C@@H](C)/C=C/C=C3\CO[C@@H]4[C@H](O)C(C)=C[C@@H](C(=O)O1)[C@]34O)O2	–	26.8 µM (active)
COc1cc(OC)nc(Sc2cccc(Cl)c2C(=O)O)n1	inactive	–
CCOP(=S)(OCC)Oc1ccc2c(C)c(Cl)c(=O)oc2c1	inactive	–
COc1cccc(C(=O)NN(C(=O)c2cc(C)cc(C)c2)C(C)(C)C)c1C	inactive	–
CCC(=NOC/C=C/Cl)C1=C(O)CC(C2CCOCC2)CC1=O (stereo not given)	inactive	–
O=c1ccc(=O)[nH][nH]1	inactive	–
CCOC(=O)COc1cc(-c2nn(C)c(OC(F)F)c2Cl)c(F)cc1Cl	inactive	–
COP(=O)(NC(C)=O)SC (stereo not given)	inactive	–
C#CCC1=C(C)C(OC(=O)C2C(C=C(C)C)C2(C)C)CC1=O (stereo not given)	inactive	–
CCCCOC(=O)c1ccccc1C(=O)O	inactive	–
CN(C)NC(=O)CCC(=O)O	inactive	–
CNC(=O)ON=C(C)SC	inactive	–
CCC(=O)Nc1ccc(Cl)c(Cl)c1	inactive	–
COc1ccc(C(=CC(=O)N2CCOCC2)c2ccc(Cl)cc2)cc1OC	inactive	–
CC(C1CC1)C(O)(Cn1cncn1)c1ccc(Cl)cc1 (stereo not given)	inactive	–
CN1COCN(Cc2cnc(Cl)s2)C1=N[N+](=O)[O-]	inactive	–
CC(=NC#N)N(C)Cc1ccc(Cl)nc1	inactive	–

Compound	outcome	AC50
CCCCSP(=O)(SCCCC)SCCCC	inactive	–
CC(C)[C@H](C(=O)O[C@H](C#N)c1cccc(Oc2ccccc2)c1)c1ccc(Cl)cc1	inactive	–
C[N+]1(C)CCCCC1	inactive	–
Nc1nc(N)nc(NC2CC2)n1	inactive	–
C[Si](Cn1cncn1)(c1ccc(F)cc1)c1ccc(F)cc1	inactive	–
CON=C(C(=O)OC)c1ccccc1CON=C(C)c1cccc(C(F)(F)F)c1	inactive	–
CCNc1nc(Cl)nc(NC(C)(C)C#N)n1	inactive	–
CCCOc1nn(C(=O)NS(=O)(=O)c2ccccc2C(=O)OC)c(=O)n1C	inactive	–
CNC(=O)ON=C(SC)C(=O)N(C)C	inactive	–
CCOP(=S)(OCC)Oc1cc(C)nc(C(C)C)n1	inactive	–
CCC(CC)Nc1c([N+](=O)[O-])cc(C)c(C)c1[N+](=O)[O-]	inactive	–
CCOP(=S)(OCC)Oc1ccc([N+](=O)[O-])cc1	inactive	–
CCc1cccc(C)c1N(C(=O)CCl)C(C)COC (stereo not given)	inactive	–
CC(C)=CC1C(C(=O)OCN2C(=O)C3=C(CCCC3)C2=O)C1(C)C (stereo not given)	inactive	–
CCCCN(CC)c1c([N+](=O)[O-])cc(C(F)(F)F)cc1[N+](=O)[O-]	inactive	–
FC(F)C(F)(F)OCC(Cn1cncn1)c1ccc(Cl)cc1Cl (stereo not given)	inactive	–
CCOP(=O)(OCC)Oc1cc(C)nc(C(C)C)n1	inactive	–
CNC(=O)Oc1cccc2c1OC(C)(C)O2	inactive	–
CCOP(=O)(NC(C)C)Oc1ccc(SC)c(C)c1 (stereo not given)	inactive	–
Cc1nn(-c2cc(NS(C)(=O)=O)c(Cl)cc2Cl)c(=O)n1C(F)F	inactive	–
